Measured values: PubChem BioAssay AID651917 (Southern Research Specialized Biocontainment Screening …, 2012)
Entries with a potency or affinity are not part of this list. Activity calls are given as the source filed them. The rule behind the calls is not given here.

Assay: VEEV TC-83 cytopathic effect inhibitors, confirmation, cell-based, TC-83 strain, set 8 (AID 651917)
Conditions: VEEV TC-83 infected cells; series mostly up to 25 µM
In the case of `CCN1CCN(Cc2nc3ccc(C(=O)O)cc3c(=O)n2-c2ccccc2)CC1`, the outcome was “inactive”. For `CCN1CCN(Cc2nc3ccc([N+](=O)[O-])cc3c(=O)n2Cc2ccccc2)CC1`, the outcome was “inactive”. With `CCN1CCN(Cc2nc3ccc(-c4cccnc4)cc3c(=O)n2-c2ccccc2)CC1` the outcome was “inactive”. For `O=c1nc(Nc2ccccc2OCc2ccccc2)sc2ncccc12`, the outcome was “inactive”. In the case of `O=C1CN(Cc2nc3ccc([N+](=O)[O-])cc3c(=O)n2-c2ccccc2F)CCN1`, the outcome was “inactive”. For `O=c1nc(Nc2ccc(CCc3ccccc3)cc2)sc2ncccc12`, the outcome was “inactive”. With `CN(C)c1cccc(-n2c(CN3CCNCC3)nc3ccc([N+](=O)[O-])cc3c2=O)c1` the outcome was “inactive”. In the case of `CCN1CCN(c2nc3ccc([N+](=O)[O-])cc3c(=O)n2-c2ccccc2)CC1`, the outcome was “inactive”. In the case of `CCN1CCN(Cc2nc3ccc([N+](=O)[O-])cc3c(=O)n2C)CC1`, the outcome was “inactive”. In the case of `CCN1CCN(Cc2nc3ccc(S(=O)(=O)O)cc3c(=O)n2-c2ccccc2)CC1`, the outcome was “inactive”. For `Cc1cccc(C)c1Nc1nc(=O)c2cccnc2s1`, the outcome was “inactive”. In the case of `CCN(CC)c1nc(=O)c2cccnc2s1`, the outcome was “inactive”. For `CCN1CCN(CC2Nc3ccc([N+](=O)[O-])cc3C(=O)N2c2ccccc2F)CC1` (stereo not drawn), the outcome was “inactive”. In the case of `O=c1nc(Nc2ccc(OCc3ccccc3)cc2)sc2ncc([N+](=O)[O-])cc12`, the outcome was “inactive”. In the case of `O=c1nc(NC2CCNCC2)sc2ncccc12`, the outcome was “inactive”. With `CN(C)c1ccc(-n2c(CN3CCNCC3)nc3ccc([N+](=O)[O-])cc3c2=O)cc1` the outcome was “inactive”. For `CCN1CCN(Cc2nc3ncccc3c(=O)n2-c2ccccc2)CC1`, the outcome was “inactive”. With `O=c1nc(Nc2ccc(F)cc2)sc2ncccc12` the outcome was “inactive”. In the case of `O=c1nc(N2CCN(Cc3ccccc3)CC2)sc2ncccc12`, the outcome was “inactive”. In the case of `CCN1CCN(Cc2nc3c([N+](=O)[O-])cccc3c(=O)n2-c2ccccc2)CC1`, the outcome was “inactive”. In the case of `COc1ccccc1-n1c(CN2CCNCC2)nc2ccc([N+](=O)[O-])cc2c1=O`, the outcome was “inactive”. For `COc1ccc(Nc2nc(=O)c3cccnc3s2)cc1`, the outcome was “inactive”. With `CCN1CCN(Cc2nc3ccc(-c4nn[nH]n4)cc3c(=O)n2-c2ccccc2)CC1` the outcome was “inactive”.
